Results on 15 molecules are retold here after PubChem BioAssay (NCATS).

Inconclusive results are not listed. Where a call stands in place of a potency, no number is given. Active and inactive are the calls of the source. Calls follow the shape of the dose curve; as a rule, active = well fitted cell-killing curve with a large enough effect; inconclusive = small, poorly fitted or top-dose-only effect, or effect the other way; inactive = flat fitted curve, though single readings scatter.
Potency is read from the fitted curve at half-maximal effect.

This experiment relates to OV90. The experiment in a line: Primary qHTS to identify gynecologic anti-cancer compounds using libraries of approved drugs and bioactive compounds (AID 1345084). Also: nearly all actives have a fitted effect of over 55% in size. The following applies: Gynecologic cancer cell panel viability, ATPlite luminescence, 48 h; series mostly up to 57.5 µM. In outline: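 In this quantitative HTS, cell killing is estimated from loss of ATP-dependent luciferase light. Cells see five compound concentrations over a 48 h exposure.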
A general note: In qHTS, concentration-response curves come from the screen itself.
Take `Cc1cc(Nc2nc(-c3ccccc3)nc3ccccc23)n[nH]1`: the Potency entry is “inactive”.
The result for `C=C1CC[C@@H]2[C@](C)(CO)[C@H](O)CC[C@@]2(C)[C@@H]1CC(O)C1=CCOC1=O` (stereo not given in full) reads “inactive”; that for `CCCOc1ccc(CCc2nc3cc(-c4c(C)noc4C)ccc3n2CCN2CCOCC2)cc1`, “inactive”.
The result for `O=C(N[C@@H]1CCCc2c1cnn2-c1ccc(F)cc1F)c1ccccn1` reads “inactive”; that for `O=C(O)c1ccc(N2C(=O)/C(=C/c3ccc(-c4ccc([N+](=O)[O-])cc4)o3)C=C2c2ccccc2)cc1`, “inactive”; that for `N#CC(CCCN1CCN(/N=C/c2cccnc2)CC1)(c1ccccc1)c1ccccc1`, “inactive”.
Consider `CCOC(=O)C1(CCOc2ccccc2)CCN(Cc2ccc(O)c(Cl)c2)CC1`, for which the Potency result was “inactive”.
The result for `C/C=C/C=C/C=C/C(=O)O[C@@H]1C=C(CO)C(O)(C(=O)OC)[C@@]2(C)CCCC(C)(C)C12` (stereo not given in full) reads “inactive”; that for `CCc1ccc(-c2nc(CSCC(=O)NCCc3ccccc3)c(C)o2)cc1`, “inactive”.
As to `O=C(Nc1ccccc1Cl)c1cnc2ccc(C3CCNCC3)cn12`, the Potency was 7.94 µM (active).
The result for `CC(C)(C)Oc1ccc(OCC2Cc3ccccc3CN2C(=O)c2cccc3ccccc23)cc1` (stereo not given) reads “inactive”; that for `C=C1C(=O)OC2CC(C)C(CCC(C)O)=CCC12` (stereo not given), “inactive”; that for `S=C(c1ccc(-c2ccc(Cl)c(Cl)c2)o1)N1CCCCC1`, “inactive”.
Turning to `CC(C)(O)C(=O)N1CCN(c2ccc(C(F)(F)F)c(C3=C(c4c[nH]c5ccccc45)C(=O)NC3=O)c2)CC1`, the Potency result was “inactive”.
The result for `COCC(c1ccc(C(F)(F)F)cc1)N1CCN(C2(C)CCN(C(=O)c3c(C)ncnc3C)CC2)CC1C` (stereo not given) reads “inactive”.
